# Rab9 prom act: Rab9 promoter activation; 2.8% of 320,000 active; Huh7 Rab9 promoter-luciferase reporter, luminescence, 24 h; Potency, µM (highest dose often 9.22 µM), actives largely listed as activators; further: nearly all actives have a fitted effect of over 60% in size
#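 Luminescence read-out: Huh7 cells stably expressing Rab9-luciferase, treated 24 h with compound at 37 °C, then lysed with luciferase reagent for 10 min at ambient before reading.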
# ELG1 genotoxic: induces genotoxicity in HEK293T cells with luciferase-tagged ELG1. Potency, µM (series often up to 46 µM), usual class: activators. HEK293T ELG1-luciferase reporter, luminescence, 16 h. 1.3% of 330,000 active; further: nearly all actives have a fitted effect of over 60% in size
#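 DMSO vehicle served as control against compound-treated ELG1-luciferase HEK293T cells; exposure lasted 16 hr at 37 °C and 5% CO2, followed by ONE-Glo luminescence detection after 30 min.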
# SMN2 splice enh: increases expression of the SMN2 splice variant | HEK293 SMN2-luciferase splicing reporter, luminescence, 30-36 h | Potency, µM (doses to about 46.1 µM), actives largely listed as activators | 2.8% of 210,000 active; further: nearly all actives have a fitted effect of over 55% in size
#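 HEK293 cells carry an SMN2 […]–luciferase reporter in which exon 7 inclusion puts luciferase in frame. Cells were plated 10-12 h before compound addition, then incubated 30-36 h at 37C. ONE-Glo luminescence was read; sodium butyrate at 4.5 mM final served as control.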
# NPC1 prom act: activates the NPC1 promoter; Huh7 NPC1 promoter luciferase reporter, 24 h; 2.4% of 320,000 active; Potency, µM (titrated, usually from 9.22 µM), usual class: activators; further: nearly all actives have a fitted effect of over 60% in size
#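 Luminescence read-out of NPC1 promoter-driven luciferase in stably transfected Huh7 cells; compounds delivered in DMSO and left 24 h at 37C, 5% CO2, qHTS titration format.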
# FLuc counter: counter-screen for miR-21 project: firefly luciferase inhibitors or activators. Potency, µM (highest dose often 57.5 µM), most hits filed as inhibitors. 6.9% of 360,000 active. purified FLuc, Km substrates, luminescence inhibition. P08659. AID 588342; further: nearly all actives have a fitted effect of over 55% in size
# Target sequence (P08659 whole entry, looked up): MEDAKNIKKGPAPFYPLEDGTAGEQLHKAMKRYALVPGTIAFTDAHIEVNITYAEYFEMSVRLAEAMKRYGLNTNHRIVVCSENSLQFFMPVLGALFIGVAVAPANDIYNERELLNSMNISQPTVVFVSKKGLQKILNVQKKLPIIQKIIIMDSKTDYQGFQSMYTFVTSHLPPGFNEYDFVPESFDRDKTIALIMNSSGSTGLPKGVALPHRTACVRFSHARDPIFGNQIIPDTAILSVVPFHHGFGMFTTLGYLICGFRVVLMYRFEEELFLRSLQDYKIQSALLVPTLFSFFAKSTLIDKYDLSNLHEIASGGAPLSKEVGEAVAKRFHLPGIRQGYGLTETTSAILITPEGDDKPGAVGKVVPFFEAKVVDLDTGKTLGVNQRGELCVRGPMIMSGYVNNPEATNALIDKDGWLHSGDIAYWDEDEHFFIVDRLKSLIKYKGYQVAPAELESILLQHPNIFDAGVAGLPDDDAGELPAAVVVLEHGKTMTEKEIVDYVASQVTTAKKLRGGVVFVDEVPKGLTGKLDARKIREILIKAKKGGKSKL
#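 Biochemical qHTS of compounds, final roughly 60 µM downward over six points, against 10 nM purified firefly luciferase using Km concentrations of substrates (10 uM D-luciferin, 10 uM ATP) in Tris acetate pH 7.5 buffer; luminescence output.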
# A number is an active result; - = inactive; ? = inconclusive; . = no result shown; [ ] = remark or other dose. In the library only some 7.4% were active in any assay of this set; here they are far more common. The call rests on the fitted dose curve; in most records, active means well fitted curve in the direction sought with a large enough effect; inconclusive means small, poorly fitted or top-dose-only effect, or another doubt; inactive means no such curve, though single readings can be large; an effect the other way counts as inactive or inconclusive.
SMILES,Rab9 prom act,ELG1 genotoxic,SMN2 splice enh,NPC1 prom act,FLuc counter
Cc1ccc(-c2csc(-c3ccncc3)n2)cc1,4µM,?,?,?,11µM
O=C(Cc1ccc(Cl)cc1)Nc1cccc(C(=O)Nc2ccccc2C(=O)O)c1,-,-,.,-,-
CC(C)C(=O)Nc1nnc(SCC(=O)Nc2ccc3c(c2)OCO3)s1,-,-,-,-,-
O=C(/C=C/Sc1ccc(C(F)(F)F)cn1)c1ccccc1,-,-,.,-,0.536µM
Cc1nc2sc(-c3ccccc3)cc2c(=O)n1-n1cccc1,1.6µM,?,.,1.3µM,7.6µM
O=C(OCc1nnc(-c2ccccc2)o1)c1cccc(-n2cnnn2)c1,-,-,.,-,-
COc1ccccc1-c1ccc(SCc2ccc(F)cc2)nn1,-,-,-,-,24µM
COc1ccc(/C=N/n2cnnc2SCc2ccc(OC)cc2)cc1,-,-,-,-,13.5µM
COc1ccccc1N1CCN(c2nc3ccc(C)cc3n3nnnc23)CC1,.,.,.,.,-
Cc1cc(C)n(-c2ccc(C(=O)Nc3sccc3C(N)=O)cc2)n1,?,?,13µM,?,6.7µM
O=C(N1CCOCC1)N1CCN(c2nc(-c3ccc(F)cc3)cs2)CC1,-,-,-,-,10.7µM
O=C(Nc1ccc(Br)cc1)c1ccccc1Br,3.2µM,?,.,1.4µM,11µM
O=C(COc1ccc2ccccc2c1)Nc1ccccc1C(=O)O,-,-,.,-,17µM
[O-]/[N+](=N\O)c1ccccc1,.,.,-,.,.
Cc1ccc2oc(-c3cccc(NC(=O)c4ccc(N5CCC(C)CC5)c([N+](=O)[O-])c4)c3)nc2c1,.,.,-,.,-
Cc1cccc(C)c1OCC(=O)Nc1cccc(C(=O)O)c1,2.51µM,?,6.31µM,1.41µM,2.13µM
O=C(NCc1ccco1)/C(=C\C=C\c1ccccc1)NC(=O)c1ccccc1Br,-,-,-,-,27µM
CCOc1ccc2nc(N3CCCC(C(=O)N4CCN(CC)CC4)C3)sc2c1 (stereo not given),?,-,?,?,21µM
CCOc1ccc(NC(=O)c2nsc(Cl)c2Cl)cc1,1.4µM,4.6µM,.,2.2µM,4.8µM
CC(C)C1C(=O)Nc2ccc(S(=O)(=O)NCc3ccc(Cl)cc3)cc21 (stereo not given),.,.,.,.,-
Cc1cc(=O)oc2cc(NC(=O)c3ccccc3C(=O)O)ccc12,-,-,.,-,11µM
O=C(O)CN(CCN(CC(=O)O)CC(=O)O)CC(=O)O.[Mn],.,.,-[9.22 µM],.,.
COc1cc(C2c3c(oc4ccc(F)cc4c3=O)C(=O)N2Cc2ccc3c(c2)OCO3)ccc1O (stereo not given),.,.,-,.,-
Nc1ncnc2c1nc(Br)n2C1OC2COP(=O)(O)O[C@@H]2C1O (stereo not given in full),-,.,.,-,.
COc1ccccc1C(=O)NCC(c1cccnc1)N1CCc2ccccc2C1 (stereo not given),.,.,.,.,2.7µM
SMILES,Rab9 prom act,ELG1 genotoxic,SMN2 splice enh,NPC1 prom act,FLuc counter
N/C(=N\OC(=O)c1cccc(Br)c1)c1ccc([N+](=O)[O-])cc1,-,-,.,-,?
Cc1ccc(Cl)c(OCC(=O)Nc2ccc3c(c2)OCCO3)c1,1.4µM,-,18µM,2.8µM,1.9µM
COc1cccc(OC)c1C(=O)Nc1ccc2c(c1)Cc1ccccc1-2,?,-,.,-,?
COc1cc2ccccc2cc1C(=O)Nc1ccc(Br)cn1,1.8µM,?,.,1.6µM,?
CNc1nc(-c2ccc(Cl)cc2)cs1,2.8µM,?,-,2.8µM,6.7µM
O=C(CNC(=O)C1CCCCC1)OCC(=O)c1ccc(Br)cc1,-,-,.,-,1.7µM
CCCOc1ccc(CN(C(=O)Cc2coc3ccc(CC)cc23)C2CCS(=O)(=O)C2)cc1 (stereo not given),.,.,-,.,-
O=C(CCn1ccc2cc(S(=O)(=O)N3CCCC3)ccc21)NCc1cccc(Br)c1,.,.,.,.,-
Cc1cccc(C)c1NC(=O)c1cn(-c2ccccc2)nc1-c1ccccc1,-,-,-,-,?
Cc1cc(C)n2nc(-c3ccsc3-n3c(C)ccc3C)cc2n1,-,-,-,-,-
Cc1ccccc1Cn1c2ccccc2c2cnn(CC(=O)NCCc3ccccc3)c(=O)c21,.,.,?,.,-
C[C@@H](CCc1ccc(O)cc1)NCCc1ccc(O)c(O)c1,.,.,-,.,.
O=C(N=Nc1c(O)[nH]c2ccccc12)c1ccc(CN2CCOCC2)cc1,-,-,-,-,?
O=C(NC(Cc1c[nH]c2ccccc12)C(=O)O)c1ccccc1 (stereo not given),-,-,?,-,-
O=C1c2cccnc2-c2ncccc21,-,-,-,-,-
O=c1c(-c2ccc(F)cc2)nc2cnc(Nc3ccccc3)nc2n1Cc1cccs1,.,.,-,.,.
COc1cc(OC)cc(C(=O)c2c(C)c(C#N)c3ccccn23)c1,-,-,.,-,-
O=C(Nc1ccc(N2CCCCC2)cc1)C(Cl)c1ccccc1 (stereo not given),-,10.3µM,-,?,3.01µM
Cc1ccc(-c2cc3onc(-c4ccccc4)c3c(=O)n2C)cc1,?,?,.,?,0.13µM
O=C(Nc1nnc(-c2cccs2)s1)C1CC1,5µM,?,?,-,-
NCc1nnn(Cc2ccccc2)c1N,.,.,-[9.22 µM],.,.
Cc1ccc(-c2csc(NC(=O)COC(=O)c3cccc(S(=O)(=O)N4CCOCC4)c3)n2)cc1,2.5µM,?,.,3.2µM,11µM
Cc1nnc(NC(=O)c2ccc(S(=O)(=O)C(F)F)cc2)s1,2.2µM,?,.,?,5.4µM
NC(N)=Nc1nc2ccc([N+](=O)[O-])cc2[nH]1,-,-,-[9.22 µM],-,-
Cc1cccc(N2CCN(C(=O)CN3C(=O)COc4ccc(S(=O)(=O)N5CCC(C)CC5)cc43)CC2)c1C,.,.,-,.,-
SMILES,Rab9 prom act,ELG1 genotoxic,SMN2 splice enh,NPC1 prom act,FLuc counter
CCc1cc(C(=O)N2CCCC(CNC(=O)c3ccc(-c4ccccc4)cc3)C2)no1 (stereo not given),-,-,.,-,12µM
COc1ccc(-c2ccc(SCC(=O)N3c4ccccc4CC3C)nn2)cc1OC (stereo not given),-,-,?,-,4.3µM
Cc1ccc(C(=O)Nc2ncc3c(Cl)cccc3n2)cc1,0.16µM,?,0.032µM,?,0.27µM
CC(C)(C)NC(=O)C(=O)N/N=C/c1ccc(Br)cc1,-,-,-,-,?
O=C(Nc1ccc(Br)cc1)C1CCN(c2ncccn2)CC1,.,.,-,.,-
Cc1cc(/C=C2\SC(=S)N(C)C2=O)c(C)n1-c1cccc(O)c1,-,?,.,?,1.1µM
CCOc1ccc(Nc2ncnc3c2cnn3-c2ccccc2)cc1,-,18.4µM,-,-,-
CCOc1ccc(CN(C(=O)c2nc(SC)ncc2Cl)C2CCS(=O)(=O)C2)cc1 (stereo not given),.,.,-,.,-
Clc1ccc(CSc2snnc2-c2ccccc2)c(Cl)c1,-,?,?,?,13µM
C/C(=N\NC(=S)Nc1cc(S(=O)(=O)N2CCOCC2)ccc1Cl)c1ccccc1F,-,-,-,-,26.9µM
N/C(=N\c1nc2ccccc2o1)NC(=O)c1ccccc1,?,8.2µM,-,4µM,?
O/C(=C\c1ccc2ccccc2n1)c1ccncc1,1.4µM,?,.,2.5µM,2.4µM
CC(C)CC(=O)N=Nc1c(O)[nH]c2ccccc12,?,?,-,-,-
CN(C)c1ccc(/C=C/C(=O)c2c(O)c3ccccc3oc2=O)cc1,?,-,.,-,21µM
Cc1nn(C(C)C(=O)N2CCCCC2)c(=O)c2c1sc1ccccc12 (stereo not given),-,-,-,-,-
CC(=O)N=C(N)Sc1nc2ccccc2[nH]1,4µM,?,13µM,2.5µM,15µM
O=C(O)CN1C(=O)/C(=C\C(Br)=C\c2ccccc2)SC1=S,-,?,.,-,9.5µM

# Compound activity from PubChem.
